Inconclusive results are not listed. Active and inactive are the calls of the source. How the source made its calls, unless noted: active means hit-call score of the fitted dose curve at least 0.9, where 1 is the maximum; inconclusive means response in the unintended direction; inactive means score below 0.9. Peptide text beside a SMILES is read from it.
Key:
[1] = target: Estrogen receptor beta (Homo sapiens) (UniProt Q92731); test: OT_ER_ERbERb_1440: Odyssey Thera (OT) 24-hour HEK293T Protein-Complementation Assay for Estrogen Receptor-beta/-beta Homodimer (AID 2283380);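 further: fluorescence gain from ER beta LBD homodimer complementation read by laser scanning cytometry; scored as signal increase over DMSO baseline for both agonists and antagonists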
How it was run: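 HEK293T cells stably expressing human ER-beta LBD (aa 310-547) PCA homodimer pair, dosed 24 h; formaldehyde-fixed, Draq5-stained. Readout: increase in nuclear (agonist) or nuclear plus cytoplasmic (antagonist) fluorescence intensity versus DMSO, gain-of-signal fitting.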

[2] = target: Estrogen receptor (Homo sapiens) (UniProt P03372); test: OT_ERa_GFPERaERE_0120: Odyssey Thera (OT) 2-hour HeLa Transcription Induction Assay for Estrogen Receptor (AID 2283382)
How it was run: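 Measures ESR1 pathway reporter gain-of-signal in HeLa cells after a 2-hour treatment, detected as fluorescent protein induction by microscopy, DMSO as baseline.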

[3] = target: Retinoic acid receptor RXR-alpha (Homo sapiens) (UniProt P19793); test: OT_NURR1_NURR1RXRa_0480: Odyssey Thera (OT) 8-hour HEK293T Protein Complementation Assay for Nurr1/retinoid X receptor (RXR) (AID 2283385)
How it was run: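 Compounds are applied to HEK293T cells carrying Nurr1 and RXRα linked to reporter fragments. After 8 h, fluorescence intensity reports heterodimer formation, with DMSO as baseline.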

[4] = target: Retinoic acid receptor RXR-alpha (Homo sapiens) (UniProt P19793); test: OT_NURR1_NURR1RXRa_1440: Odyssey Thera (OT) 24-hour HEK293T Protein Complementation Assay for Nurr1/retinoid X receptor (RXR) (AID 2283386)
How it was run: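 Measured as fluorescence from a reconstituted split reporter, this 24 h HEK293T complementation assay scores compound-induced gain of Nurr1/RXRα association relative to DMSO.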

[5] = target: Bile acid receptor (Homo sapiens) (UniProt Q96RI1); test: OT_FXR_FXRSRC1_0480: Odyssey Thera (OT) 8-hour HEK293T Protein-Complementation Assay for Farnesoid X receptor/SRC-1 Co-activator (AID 2283383)
How it was run: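 Co-activator recruitment to FXR was measured in living HEK293T cells, where interaction of the two fused partners restored an active fluorescent reporter. Signal gain after 8 h treatment was referenced to DMSO.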

[6] = target: Bile acid receptor (Homo sapiens) (UniProt Q96RI1); test: OT_FXR_FXRSRC1_1440: Odyssey Thera (OT) 24-hour HEK293T Protein-Complementation Assay for Farnesoid X receptor/SRC-1 Co-activator (AID 2283384)
How it was run: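 Cell-based binding reporter: interaction of FXR with SRC-1 brings reporter fragments together, giving a fluorescence signal read 24 h after dosing of HEK293T cells.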

[7] = target: Estrogen receptor (Homo sapiens) (UniProt P03372); test: OT_ERa_GFPERaERE_0480: Odyssey Thera (OT) 8-hour HeLa Transcription Induction Assay for Estrogen Receptor (AID 2283381; active means hit-call score of the fitted dose curve at least 0.9, where 1 is the maximum; inactive means score below 0.9)
How it was run: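 Cells (HeLa) receive compound; after 8 h, reporter fluorescence is imaged and quantified by high-content analysis. Gain-of-signal relative to DMSO gives the endpoint.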

[8] = target: Peroxisome proliferator-activated receptor gamma (Homo sapiens) (UniProt P37231); test: OT_PPARg_PPARgSRC1_0480: Odyssey Thera (OT) 8-hour Protein-Complementation Assay for Peroxisome Proliferator-activated Receptor Gamma / SRC-1 Co-activator (AID 2283387);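 further: nuclear to cytoplasmic split Venus YFP fluorescence ratio reporting PPARg SRC-1 interaction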
How it was run: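 Protein-fragment complementation in HEK293T: Venus YFP halves (residues 1-158, 159-239, mutated to IFP1/IFP2) fused to PPARg/SRC-1. 8 h exposure; N/C ratio at 488 nm; DMSO negative control.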

Peroxisome proliferator-activated receptor gamma (Homo sapiens), sequence (P37231 whole entry, looked up, the tested form may be a part): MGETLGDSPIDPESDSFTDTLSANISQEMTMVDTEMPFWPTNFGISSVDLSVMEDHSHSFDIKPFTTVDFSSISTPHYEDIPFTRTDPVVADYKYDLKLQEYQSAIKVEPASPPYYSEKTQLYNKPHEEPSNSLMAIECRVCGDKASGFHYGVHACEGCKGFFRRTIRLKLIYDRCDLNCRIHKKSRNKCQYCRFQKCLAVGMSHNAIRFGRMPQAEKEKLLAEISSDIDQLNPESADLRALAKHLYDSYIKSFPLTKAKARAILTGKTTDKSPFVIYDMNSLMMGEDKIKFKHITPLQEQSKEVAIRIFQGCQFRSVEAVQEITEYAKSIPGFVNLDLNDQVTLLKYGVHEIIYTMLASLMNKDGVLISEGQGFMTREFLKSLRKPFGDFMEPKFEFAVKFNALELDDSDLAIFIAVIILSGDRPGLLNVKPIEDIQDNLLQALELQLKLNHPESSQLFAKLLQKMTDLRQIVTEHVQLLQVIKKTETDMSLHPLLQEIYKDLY
Bile acid receptor (Homo sapiens), sequence (Q96RI1 whole entry, looked up, the tested form may be a part): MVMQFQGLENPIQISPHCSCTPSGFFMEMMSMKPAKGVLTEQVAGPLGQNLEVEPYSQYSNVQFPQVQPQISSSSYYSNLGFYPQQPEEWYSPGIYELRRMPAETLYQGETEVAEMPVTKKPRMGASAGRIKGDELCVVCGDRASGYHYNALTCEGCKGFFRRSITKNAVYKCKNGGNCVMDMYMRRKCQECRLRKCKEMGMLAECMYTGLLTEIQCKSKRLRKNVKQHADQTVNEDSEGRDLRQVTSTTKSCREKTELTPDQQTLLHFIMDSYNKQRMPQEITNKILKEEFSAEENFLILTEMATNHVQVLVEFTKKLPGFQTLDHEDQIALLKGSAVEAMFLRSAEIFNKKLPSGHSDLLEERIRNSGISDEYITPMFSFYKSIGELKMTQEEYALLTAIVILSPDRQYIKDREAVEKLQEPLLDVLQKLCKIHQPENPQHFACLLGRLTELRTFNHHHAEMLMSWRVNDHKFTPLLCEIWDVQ
Retinoic acid receptor RXR-alpha (Homo sapiens), sequence (P19793 whole entry, looked up, the tested form may be a part): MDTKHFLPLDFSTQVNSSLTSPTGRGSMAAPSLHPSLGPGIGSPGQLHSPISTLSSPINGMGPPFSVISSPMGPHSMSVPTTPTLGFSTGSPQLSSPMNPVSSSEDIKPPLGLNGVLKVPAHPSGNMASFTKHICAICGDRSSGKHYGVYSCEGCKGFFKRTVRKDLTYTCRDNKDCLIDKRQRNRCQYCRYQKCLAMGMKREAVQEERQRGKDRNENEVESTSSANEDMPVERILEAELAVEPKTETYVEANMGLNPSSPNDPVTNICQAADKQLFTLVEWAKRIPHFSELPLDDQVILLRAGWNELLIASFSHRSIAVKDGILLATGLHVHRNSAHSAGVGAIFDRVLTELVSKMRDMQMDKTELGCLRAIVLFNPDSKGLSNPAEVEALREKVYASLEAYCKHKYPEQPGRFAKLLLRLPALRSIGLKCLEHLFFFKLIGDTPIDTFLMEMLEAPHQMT
Estrogen receptor beta (Homo sapiens), sequence (Q92731 whole entry, looked up, the tested form may be a part): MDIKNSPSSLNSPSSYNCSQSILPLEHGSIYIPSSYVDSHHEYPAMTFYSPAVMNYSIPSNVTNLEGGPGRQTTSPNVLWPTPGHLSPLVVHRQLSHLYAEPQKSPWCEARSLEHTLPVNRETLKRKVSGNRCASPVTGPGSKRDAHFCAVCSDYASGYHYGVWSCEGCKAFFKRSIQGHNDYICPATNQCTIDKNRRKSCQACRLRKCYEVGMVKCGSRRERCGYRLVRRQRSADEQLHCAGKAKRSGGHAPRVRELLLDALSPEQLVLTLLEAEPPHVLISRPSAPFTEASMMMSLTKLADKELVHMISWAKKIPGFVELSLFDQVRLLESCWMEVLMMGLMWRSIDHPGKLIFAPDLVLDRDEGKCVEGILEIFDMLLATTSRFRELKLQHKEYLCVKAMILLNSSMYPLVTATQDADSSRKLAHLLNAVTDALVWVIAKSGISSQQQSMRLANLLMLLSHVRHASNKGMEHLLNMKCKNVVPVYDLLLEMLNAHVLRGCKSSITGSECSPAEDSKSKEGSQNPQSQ
Estrogen receptor (Homo sapiens), sequence (P03372 whole entry, looked up): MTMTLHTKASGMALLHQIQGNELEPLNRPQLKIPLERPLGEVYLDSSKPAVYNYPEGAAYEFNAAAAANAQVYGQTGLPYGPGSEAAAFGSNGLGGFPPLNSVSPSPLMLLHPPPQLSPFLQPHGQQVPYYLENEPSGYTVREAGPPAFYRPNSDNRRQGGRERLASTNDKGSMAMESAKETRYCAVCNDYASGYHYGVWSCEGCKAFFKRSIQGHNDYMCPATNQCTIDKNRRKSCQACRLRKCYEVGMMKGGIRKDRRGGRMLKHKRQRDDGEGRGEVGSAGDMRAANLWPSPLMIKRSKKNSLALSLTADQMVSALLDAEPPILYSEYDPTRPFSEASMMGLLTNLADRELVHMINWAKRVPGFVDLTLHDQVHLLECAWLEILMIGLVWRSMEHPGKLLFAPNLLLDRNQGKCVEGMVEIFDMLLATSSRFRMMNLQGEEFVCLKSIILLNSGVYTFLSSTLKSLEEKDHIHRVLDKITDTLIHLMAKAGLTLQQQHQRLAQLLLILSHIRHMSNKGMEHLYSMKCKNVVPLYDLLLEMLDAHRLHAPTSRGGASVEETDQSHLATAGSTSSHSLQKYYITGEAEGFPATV

## CC1(C)[C@@H]2CC[C@@]1(C)C(=O)C2
[1]
  outcome: inactive
[2]
  outcome: inactive
[3]
  outcome: inactive
[4]
  outcome: inactive

## CCC(C)(O)CCCC(C)C (stereo not drawn)
[2]
  outcome: inactive
[5]
  outcome: inactive
[6]
  outcome: inactive
[4]
  outcome: inactive

## O=C(O)CCC(=O)O
[7]
  outcome: inactive
[2]
  outcome: inactive

## CCCCCCCO
[1]
  outcome: inactive
[2]
  outcome: inactive
[3]
  outcome: inactive

## C=C(C)C1CC=C(C)CC1 (stereo not drawn)
[7]
  outcome: inactive
[2]
  outcome: inactive
[3]
  outcome: inactive
[4]
  outcome: inactive

## CCc1occc(=O)c1O
[2]
  outcome: inactive
[5]
  outcome: inactive
[6]
  outcome: inactive
[3]
  outcome: inactive
[8]
  outcome: inactive

## COC(=O)[C@H](Cc1ccccc1)NC(=O)[C@@H](N)CC(=O)O (H-Asp-Phe-OMe)
[7]
  outcome: inactive
[2]
  outcome: inactive
[5]
  outcome: inactive
[3]
  outcome: inactive
[8]
  outcome: inactive

## CC1=CC=C(C(C)C)CC1
[2]
  AC50: 23.8 µM (active)
[3]
  outcome: inactive

## O=C(O)c1cc(O)c2ccccc2c1O
[1]
  outcome: inactive
[2]
  AC50: 25.4 µM (active)
[3]
  outcome: inactive
[8]
  AC50: 73.7 µM (active)

## CCCCCCO
[2]
  outcome: inactive
[3]
  outcome: inactive

## O=C(OCCc1ccccc1)c1ccccc1
[2]
  outcome: inactive

## CCCCNS(=O)(=O)c1ccc(C)cc1
[7]
  outcome: inactive
[2]
  outcome: inactive
[4]
  outcome: inactive

## Fc1ccc(Br)cc1
[7]
  outcome: inactive
[2]
  outcome: inactive
[3]
  outcome: inactive

## CC(=O)c1ccccc1O
[2]
  outcome: inactive
[4]
  outcome: inactive

## CCCCCC[C@@H](O)C/C=C\CCCCCCCC(=O)OCC(O)CO (stereo partly drawn)
[7]
  outcome: inactive
[2]
  outcome: inactive
[3]
  outcome: inactive
[8]
  outcome: inactive

## C[Si]1(C)O[Si](C)(C)O[Si](C)(C)O[Si](C)(C)O[Si](C)(C)O1
[7]
  outcome: inactive
[2]
  outcome: inactive

## CCCCC(C=O)CC (stereo not drawn)
[1]
  outcome: inactive
[2]
  outcome: inactive
[5]
  outcome: inactive
[8]
  outcome: inactive

## CCC1COC(=O)O1 (stereo not drawn)
[7]
  outcome: inactive
[2]
  outcome: inactive
[5]
  outcome: inactive
[6]
  outcome: inactive
[3]
  outcome: inactive

## C=CCOC(=O)c1ccc(C(=O)OCC=C)c(C(=O)OCC=C)c1
[1]
  outcome: inactive
[2]
  outcome: inactive
[3]
  outcome: inactive
[8]
  outcome: inactive

From PubChem BioAssay (EPA / NIEHS)
